# Sa RN4220 lethal: kills Staphylococcus aureus RN4220; S. aureus RN4220 growth, OD600, 16 h; inhibition, % (concentration not given with the values); hit rate 0.33% among 330,000; in the data active means inhibition above about 85%
# Sa ugtP lethal: compounds lethal to S. aureus RN4220 ugtP deletion mutant; OD600 growth, 16 h; growth inhibition, % (concentration not given with the values); hit rate 0.54% among 330,000; in the data active means growth inhibition above about 68%
# Mtb hypoxia inh: reduces hypoxia-regulated biosensor signal in M. tuberculosis. M. tuberculosis hypoxia-regulated fluorescent reporter, fluorescence. fluorescence inhibition, % (no concentration beside the values). hit rate 0.1% among 300,000. AID 1159583; in the data active means fluorescence inhibition mostly above about 23%, no sharp cut-off; inactive means mostly below about 17%
# SSB-PriA inh: inhibitors of Klebsiella pneumoniae PriA binding to SSB C-terminal tail | AlphaScreen SSBct-PriA binding, biotinylated peptide | AID 1272365 | inhibition, % at 33 µM | hit rate 0.6% among 430,000; in the data active means inhibition mostly above about 37%, no sharp cut-off; inactive means mostly below about 20%
# Hits are given with their value; n = inactive; x = not tested or not shown; ! = not confirmed by another sample. An excerpt weighted towards active compounds, which were near 1.1% of everything screened.
SMILES,Sa RN4220 lethal,Sa ugtP lethal,Mtb hypoxia inh,SSB-PriA inh
O=C(Nc1nc(-c2ccccn2)cs1)c1ccc(Cl)c(S(=O)(=O)N2CCCCCC2)c1,x,x,x,n
CCC(C)C1CN(C(C)CN2CCCC2CN2C(N)=NCC2CC(C)C)C(=N)N1CCc1ccc(Cl)c(Cl)c1 (configuration not stated),100.6,99.5,x,x
COc1ccc(C2=Nn3c(nnc3-c3ccccc3OC)SC2)cc1OC,n,n,n,n
COc1ccc(C)cc1NC(=O)CSc1cc(-c2ccccn2)nc(C)n1,x,x,x,n
CCCCCCCCCn1ccc(=N)cc1,n,100,n,n
CC[n+]1c(C=C2Sc3ccccc3N2C)ccc2cccc(C)c21,x,x,x,n
CCN(CC)CCN(C(=O)c1ccc(C(=O)c2ccccc2)cc1)c1nc2c(OC)cccc2s1,n,n,n,37!
O=[N+]([O-])c1c(Nc2ccc(O)cc2)cc(Cl)c2nonc12,100.3,99.1,x,n
COc1ccc(-c2csc(NC(=O)c3ccn(C)n3)n2)cc1OC,x,x,x,n
CC(=O)Nc1ccc(S(=O)(=O)NCCc2ccc(N(C)C)cc2)c(C)c1,x,x,x,n
COc1ccc(/C=C/C(=O)OCC(=O)NC2CCCC(C)C2C)c(OC)c1 (configuration not stated),n,85,n,n
C=CCn1c(-c2ccc(OC)cc2)cnc1SCC(=O)Nc1cccc(Cl)c1,x,x,x,39
Cn1c(C2CCN(S(C)(=O)=O)CC2)nn(CC(=O)N2CCCC2)c1=O,x,x,x,n
COc1ncccc1C(=O)NCC1CCS(=O)(=O)C1 (configuration not stated),x,x,x,n
O=[N+]([O-])c1cc(CN2CCCC2)ccc1Sc1ccc(Cl)cc1,n,n,x,42.7
CCn1c(SCC(=O)Nc2cccc(C(F)(F)F)c2)nnc1-c1cccn(C)c1=O,x,x,x,n
COc1ccccc1C1=NN(C(=S)Nc2ccccc2)C(c2ccco2)C1 (configuration not stated),n,n,n,39.0!
Cc1nn(C2CCS(=O)(=O)C2)c2nc(-c3ccc(F)cc3)cc(C(=O)NCC3CCCO3)c12 (configuration not stated),x,x,x,n
Cc1ccc(C(=O)NNC(=O)CSc2nnc3c(n2)[nH]c2ccc(C)cc23)cc1,n,n,n,n
Cc1ccc(S(=O)(=O)N2C(c3cccc(Cl)c3)CC=C(C(=O)O)C2c2cccc(Cl)c2)cc1 (configuration not stated),n,n,n,x
CCN1C(=Cc2ccc3ccccc3[n+]2CC)Sc2cc(C)ccc21,101,100,x,x
Cc1ccc(C(=O)CC(=O)c2ccccc2C)c(O)c1,n,87,n,n
O=C(Nc1cccc(NC(=O)c2cccs2)c1)c1ccc([N+](=O)[O-])o1,n,n,n,n
Cc1onc(-c2ccccc2Cl)c1C(=O)NCCN1Cc2ccccc2C1=O,n,n,n,47
CC(=O)N1CCN(c2ccc(NC(=O)c3ccc([N+](=O)[O-])o3)cc2Cl)CC1,99.1,99.7,x,n
SMILES,Sa RN4220 lethal,Sa ugtP lethal,Mtb hypoxia inh,SSB-PriA inh
COc1ccccc1OCC(=O)Nc1cc(C)nn1-c1nc2c(cnn2-c2ccc(F)cc2)c(=O)[nH]1,x,x,x,n
O=[N+]([O-])c1ccc(NCCCN2CCOCC2)c2ncccc12,n,n,n,n
CCN(CC)CCCNc1nc(N)c([N+](=O)[O-])c(N2CCCC2)n1,x,x,x,n
Cc1cccc(CSc2ncnc3c2cnn3Cc2ccccc2)c1,n,98.1,n,n
O=C(NCC(c1ccc(F)cc1)N1CCOCC1)c1cccc(Br)c1 (configuration not stated),n,n,n,42
O=C1c2ccccc2-c2onc3c(N4CCOCC4)cc(N4CCOCC4)c1c23,x,x,x,n
CCCCNc1c(-c2cccc(-c3ccc(OC)cc3)c2)nc2cc(C)ccn12,n,n,n,53
COc1ccc(N2CC(C(=O)NN=Cc3cc([N+](=O)[O-])ccc3O)CC2=O)cc1 (configuration not stated),89.9,n,n,n
CCS(=O)(=O)N1CCc2ccc(NS(=O)(=O)c3ccc(C(C)(C)C)cc3)cc2C1,x,x,x,n
Cc1cc(NC(=O)Cc2ccc(F)cc2)n(-c2nc3c(cnn3-c3cccc(C)c3C)c(=O)[nH]2)n1,x,x,x,n
CCCCCCCCCCCCCCCC[N+](C)(C)CC,100,100,n,n
Cn1nc(C(=O)Nc2ccc(Oc3ccccc3)cc2)ccc1=O,x,x,x,n
CN(C)CCCN(C(=O)c1cc2cc([N+](=O)[O-])ccc2s1)c1nc2cc3c(cc2s1)OCO3,x,x,x,n
CSc1cccc(C(=O)Nc2ccccc2-c2nc3ccccc3s2)c1,x,x,x,n
CCN1CCN(C(CNC(=O)C(=O)NCc2ccccc2)c2cccnc2)CC1 (configuration not stated),x,x,x,n
COc1ccc(S(=O)(=O)Nc2c(C(=O)O)[nH]c3ccc(OC)cc23)c(OC)c1,n,n,n,106
O=C(CSc1cccc2cccnc12)NN=Cc1cccnc1,n,n,n,83
C[n+]1c2n(c3ccccc31)N=C(c1cc(C(C)(C)C)c(O)c(C(C)(C)C)c1)CS2,99,98,x,n
Cc1nc2c(c(=O)c3ccccc3n2C)c(=O)n1C1CCCCCC1,n,n,n,n
COC(=O)c1[nH]c2ccc(C)cc2c1NS(=O)(=O)c1ccc(OC)cc1OC,x,x,x,57
COc1ccc(Nc2ccc([N+](=O)[O-])cc2[N+](=O)[O-])cc1,n,n,n,43
NC(=O)c1ccc2c(=O)n3c(-c4cccs4)csc3nc2c1,n,87.6,n,n
O=C(Cn1c(=O)oc2ccccc21)NCC[C@H](O)c1ccc2c(c1)OCO2,x,x,x,n
Cc1ccc(OCCOC[C@@H](O)CN2CCN(CCN3C(=O)c4cccc5cccc(c45)C3=O)CC2)cc1C,x,x,x,36.0
Cc1nc(SCC(=O)Nc2ccc3c(c2)OCCO3)c2oc3ccccc3c2n1,n,90,n,n
SMILES,Sa RN4220 lethal,Sa ugtP lethal,Mtb hypoxia inh,SSB-PriA inh
O=S(=O)(Cc1ccc(C(F)(F)F)cc1)NCCc1csc(-c2ccc(F)cc2)n1,x,x,x,n
CC(C)OCc1ccc(O)c2ncccc12,x,x,x,87
CCN(CC)CCN(C(=O)c1ccc2ncsc2c1)c1nc2cc3c(cc2s1)OCO3,n,n,n,n
COC(=O)CSC1CCN(C(=O)c2cccnc2SC)C1 (configuration not stated),x,x,x,n
Cc1ccc(NCc2ccc(O)c3ncccc23)cc1,n,n,n,n
Cc1ccc(C(=O)Nc2nc(-c3ccccn3)cs2)cc1S(=O)(=O)N1CCOCC1,n,n,n,43
CS(=O)(=O)c1ccc(CC(=O)Nc2nnc(C3CCCO3)o2)cc1 (configuration not stated),x,x,x,61.0
O=C(Nc1nc(-c2ccccn2)cs1)c1ccc(Cl)c(S(=O)(=O)N2CCCC2)c1,x,x,x,n
O=C(C[C@H](Sc1cccc2cccnc12)c1ccc(OC(F)F)cc1)c1ccco1,x,x,x,83
CCCCCCCCCCOC(=O)C[N+](C)(C)C/C=C(/C)Cl,n,100.3,n,n
O=C(CN1CC(c2nc(-c3cccs3)no2)C1)Nc1ccc(OC(F)(F)F)cc1,x,x,x,n
CN(Cc1cc(=O)[nH]c2ccccc12)C(=O)C1COc2ccccc2O1 (configuration not stated),x,x,x,n
CCN(CC)CCN(C(=O)Cc1cccc2ccccc12)c1nc2cc3c(cc2s1)OCO3,x,x,x,35
Cc1ccc(C(=O)COc2ccccc2-c2ccccc2)cc1,n,86,n,n
Clc1ccc(CN2CCCCCC2)cc1,n,n,n,n
